Screens (PubChem)
PTK2B oligo ant: blocks oligomerization of human Pyk2 in cells; 99,000 tested, 0.83% active; Q293 cells, Pyk2 FERM NanoBiT luminescence; active compounds read low; z-score (the deposit names both 25 µM and 10 µM); AID 1347419;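 active = Z-score of -3 or lower, scaled per plate to the spread of control and sample wells; inactive = z-score above -3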;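 note: negative z-score means lost luminescence so less FERM oligomerization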
PostGolgi yeast: growth inhibition of a yeast mutant, post-Golgi transport screen; post-Golgi transport phenotypic cell assay; inhibition, % at 10 µM; 98,000 tested, 0.9% active;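 note: yeast cells grown in 1536-well plates; yeast grown about 18 h at 30C before absorbance read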
Cav3 T inh: inhibitors of human Cav3.2 T-type calcium channel | AID 449739 | B-score at 10 µM | 100,000 tested, 4% active | Cav3.2-expressing cells, Fluo-4 calcium fluorescence FDSS; active compounds read low;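 active = single-dose well whose peak fluorescence ratio is a statistical outlier from its plate by either plate-standardised score or position-corrected B-score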
PostGolgi ctrl: inhibits growth of the yeast control strain. inhibition, % at 10 µM. 98,000 tested, 5% active. efflux-deficient yeast background strain, growth absorbance A615, 16 h. AID 738
Numbers without * were called inactive; . = not tested or not shown. Shown are actives, neighbours in structure and some others; about 8% of the full set was active somewhere. Cut-off read from the data, not from the text of the source, unless noted: active = inhibition above about 30%; inactive = the rest.

SMILES | PTK2B oligo ant | PostGolgi yeast | Cav3 T inh | PostGolgi ctrl
CCN(CC)C(=O)c1c2c(nc3ccccc13)-c1ccccc1CC2 | -1.9 | -3 | -4.9* | 27
O=C1OC(Oc2ccccc2)(c2ccccc2)c2ccccc21 (stereo not given) | -1.5 | 2 | -2.5 | 32*
COC(=O)c1c(C)n(-c2ccccc2)c2ccc(O)cc12 | -2.5 | 1 | -2 | 43*
Cn1cccc1Cc1nnc(SCC(=O)Nc2ccc3c(c2)OCO3)n1CCc1ccccc1 | . | 4 | -9.2* | 17
COc1ccc2c(c1)N(C)C(=O)CC(c1ccccc1)=N2 | -0.99 | -6 | -1.6 | -2
CCCCCC1CC(CC#CCN2CCOCC2)C(=O)O1 (stereo not given) | 0.04 | 5 | 0.31 | 6
C[N+](C)(C)CCOP(=O)(O)OP(=O)([O-])OC[C@H]1O[C@@H](n2ccc(N)nc2=O)[C@H](O)[C@@H]1O | . | . | 0.66 | .
Clc1ccc(Cn2c(-c3cccnc3Cl)nc3ccccc32)c(Cl)c1 | 0.09 | 3 | -3 | 38*
COc1ccc(S(=O)(=O)N2Cc3ccccc3CC2C(=O)Nc2nccs2)cc1 (stereo not given) | -0.54 | -4 | -1.1 | 36*
O=C(c1ccco1)N1CCN=C1SCc1cccnc1 | 1.9 | 30* | 0.95 | -2
N#CC1(c2ccccc2)CCC(=NO)CC1 (stereo not given) | -0.24 | 0 | . | 3
CC(C)n1c(N2CCN(CC(=O)Nc3ccc4c(c3)OCCO4)CC2)nc2ccccc21 | -1.2 | 5 | -3 | 4
CCCNC(=O)CC1Sc2ccccc2NC1=O (stereo not given) | 0.63 | -6 | -0.15 | 39*
COCCn1c(SCC(=O)Nc2sccc2C(N)=O)nc2cc(Cl)ccc2c1=O | -3* | -1 | . | 9
On1onc2c3cc(-c4ccccc4)nc3ccc21 | -2.8 | 96* | . | 94*
Cc1nn(Cc2c(Cl)cccc2Cl)c(C)c1NC(=O)c1sc2ccccc2c1Cl | 0.72 | -13 | 0.13 | 13
CCn1c(=O)cc(SCC(=O)N2CCN(c3ccccc3F)CC2)c2ccccc21 | -0.04 | 10 | -3.4 | 13
CCn1c(CCNC(=O)c2cccs2)nnc1SCC(=O)Nc1nc(-c2ccccc2)cs1 | -3 | . | -7.5* | .
CCOC(=O)c1nnc(-c2ccccc2)nc1Sc1c(Cl)cccc1Cl | 0.55 | -1 | 0.0036 | 15
COc1ccc(N2CCN(c3nc(NCCO)nc(N4CCOCC4)n3)CC2)cc1 | 0.03 | -4 | 1.1 | 31*
O=[N+]([O-])c1ccc(NCCNS(=O)(=O)c2ccccc2)c(C(F)(F)F)c1 | -0.07 | -7 | -4.9* | 13
CC1(C)Cc2ccccc2C(N)=C1C#N | 1.3 | -17 | 0.48 | 8
CC1(C)CC(=O)c2cnc(NC(=O)C3CCCC3)nc2C1 | 0.2 | -8 | 0.96 | -3
N#Cc1ccc(C23CC4(C2)[C@H](CN(Cc2cccnc2)[C@@H]4c2ccccc2)C3c2ccccc2)cc1 (stereo not given in full) | . | . | -1.1 | .
O=C(Nc1nnc(-c2ccccc2Cl)o1)c1nc2ccccc2s1 | . | -24 | -4.5* | 15
SMILES | PTK2B oligo ant | PostGolgi yeast | Cav3 T inh | PostGolgi ctrl
CC1(C)CC(=O)C(C=NCCN2CCOCC2)=C(O)C1 | 0.29 | 9 | 1.1 | 14
COc1ccc(N2CCN(C(=O)c3csc4ccccc34)CC2)cc1 | -0.01 | 1 | -0.038 | 17
O=C1c2ccsc2SCCN1Cc1c(Cl)cccc1Cl | -0.91 | -5 | -5.6* | 19
CC(C)(C)C1CCc2nc(NC(=O)Cc3cn4ccsc4n3)sc2C1 (stereo not given) | -0.63 | 0 | -2.3 | 46*
N#Cc1c(NCCN)nc(NCc2ccccc2)c2c1CCN(Cc1ccccc1)C2 | 0.33 | . | -1.2 | .
Cc1cc(C(=O)CSc2nnc(-c3ccccc3F)o2)c(C)n1Cc1cccs1 | -0.11 | 1 | -4.9* | 29
Cc1ccccc1Nc1c(N)c(=O)oc2ccccc12 | -0.31 | 2 | -1.3 | 19
CCN(CC)C(=O)c1sc(NC(=O)C(Sc2ccccc2)c2ccccc2)c(C(=O)OC(C)C)c1C (stereo not given) | -1.6 | -6 | -4.5* | 8
Cc1ccc2nc(Cl)c(/C=N/Nc3nc(C)cc(C)n3)c(=O)n2c1 | 1.4 | . | . | .
O=C(COC(=O)Cc1ccc2c(c1)OCCO2)Nc1ccc(S(=O)(=O)N2CCCC2)cc1 | 0.38 | 2 | -0.59 | 4
O=S(=O)(Nc1ccc(Cc2ccncc2)cc1)c1ccc(Cl)c(Cl)c1 | -3* | 107* | -0.92 | 96*
COc1ccccc1NS(=O)(=O)c1cc(C(=O)NCCN2CCOCC2)ccc1Cl | -0.62 | 8 | 0.88 | 8
Cc1ccc(-c2nnn(CC(=O)N(c3ccccc3F)C(CC(C)C)C(=O)NCC3CCCO3)n2)cc1 (stereo not given) | -0.24 | -29 | -4.4* | 10
CCC(=O)Nc1c2c(nn1-c1ccccc1C)CSC2 | 0.57 | -3 | -1.5 | -2
CC(C)COn1c(=S)[nH]c2ccccc2c1=O | -0.59 | 1 | 0.56 | 38*
CCOC(=O)[C@@H]1[C@H]2COc3ccccc3[C@@H]2N2C(=O)N(c3ccc(OC)cc3)C(=O)[C@]12C | . | . | 1.1 | .
CCOc1ccc(N2C(=O)CS/C2=N/NC(=O)COc2ccc3ccccc3c2)cc1 | -0.44 | 5 | -3.5* | 20
O=C(NCc1ccco1)c1nnc(Cc2ccc(F)cc2)o1 | . | -5 | 0.096 | -2
O=C(NC1(C(F)(F)F)C(=O)Nc2c1c(=O)[nH]c(=O)n2Cc1ccco1)C1CCCCC1 (stereo not given) | -0.56 | 14 | -1.3 | -4
Cc1nc2c(C(=O)NCCc3ccccc3)c[nH]n2c(=O)c1Cl | -0.07 | 0 | -0.84 | -2
CCOC(=O)c1c(CN2CCCCC2)n(C)c2cc(Br)c(O)cc12 | -0.27 | -3 | 0.17 | 0
Cc1[nH]c2ccccc2c1SCC(=O)N1CCCc2ccccc21 | . | 6 | -4.8* | 26
COc1cc(C)c(C(C)C)cc1S(=O)(=O)N1CCN(C)CC1 | 0.87 | -2 | 0.009 | 4
Cc1cc(NS(=O)(=O)c2ccc(C3CCCCC3)cc2)no1 | -0.1 | 8 | -0.76 | 34*
C=CCNC(=O)COC(=O)c1cc(S(=O)(=O)N2CCOCC2)ccc1N1CCCCC1 | 0.01 | 4 | 1.6 | 5
SMILES | PTK2B oligo ant | PostGolgi yeast | Cav3 T inh | PostGolgi ctrl
COc1ccccc1Nc1nc(N)nc(CN2CCC(Cc3ccccc3)CC2)n1 | 0.41 | -1 | -5.2* | -2
COC(=O)c1ccc(OC)cc1OCC(=O)N1CCN(c2ccc(F)cc2)CC1 | -0.19 | 4 | 0.029 | 4
c1ccc(Nc2nc(N3CCNCC3)nc(N3CCOCC3)n2)cc1 | -0.28 | . | 1.1 | .
CCN(CC)C(=O)Cn1ncc2c1-c1ccccc1OC2 | . | 2 | 0.88 | 2
CCCCn1c(SCC(=O)NC(C)CC)nc2ccc(N3CCOCC3)cc2c1=O (stereo not given) | -0.09 | 0 | . | -2
CC(=O)NCCc1ccc(S(=O)(=O)Nc2cccnc2)cc1 | -0.22 | 5 | -0.47 | 33*
Cc1cc(C)n(S(=O)(=O)Cc2ccccc2)n1 | -0.23 | 0 | 0.062 | 1
O=C(CSc1nn(-c2ccc(Cl)cc2)c(=S)s1)N1CCN(C(=O)c2ccco2)CC1 | 1.7 | -42 | -1.6 | 52*
Cc1ccc(C(=O)N2CCN3C(=O)c4ccccc4C23c2ccc(Cl)cc2)cc1 (stereo not given) | -1.4 | 21 | -5* | 39*
CC(C)N1C(=O)C2C(C(=O)NCc3ccccc3)C3C=CC2(O3)C1C(=O)NC(C)(C)C (stereo not given) | -0.27 | 6 | -0.008 | 42*
